Assay results: PubChem BioAssay AID651820 (National Center for Advancing Translational Sciences (NCATS), 2012)
Values joined by “and” are separate entries in the source; they are usually repeats but may differ in a detail not shown here. Equal values may be shown once. Out of some 340,000 compounds screened, about 12,000 (3.5%) were called active. Where a call stands in place of a potency, no number is given. Another 18% or so got no clear call; they are omitted. Many of the other results were omitted from the sample, so actives are more common in it than they were. Values without a mark were called inactive. The call rests on the fitted dose curve; in most records, active means well fitted inhibition curve with a large enough effect; inconclusive means small, poorly fitted or top-dose-only effect, or another doubt; inactive means no such curve, though single readings can be large or run the other way.

Test: qHTS Assay for Inhibitors of Hepatitis C Virus (HCV)
Conditions: Huh7.5.1 HCVcc-Cre infection, luciferase reporter, 44 h; series mostly up to 41.8 µM
Summary of the method: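 Whole-lifecycle infectious HCVcc-Cre system; cells 1,000/well, compound then virus (~0.5 moi) added 4 h after plating, 44 h culture. Luciferase read 15 sec following 15 min substrate incubation, room temp.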
Potency means the concentration at half of the fitted maximal effect.

Structure (SMILES)	Potency	activity change, negative = inhibition
O=C(c1ccc(Cl)nc1)N1CCN(S(=O)(=O)c2ccc3c(c2)OCCO3)CC1	inactive	–
Cn1c(=O)[nH]c(=O)c2c1nc(N1CCN(C(c3ccccc3)c3ccccc3)CC1)n2CCO	10 µM (active)	–
O=C1NC(c2ccccc2)Cc2ccncc21 (centres undefined)	inactive	–
Cn1c(=O)c(Sc2ccc(Cl)cc2)c(O)c2ccccc21	inactive	–
O=C(COC(=O)Cc1c[nH]c2ccccc12)NCCc1ccccc1	inactive	–
CCOC(=O)c1cnc2nc(SCc3ccccc3Cl)[nH]n2c1=O	inactive	–
Cn1cc(C2OC(=O)c3ccccc32)c2ccccc21 (centres undefined)	inactive	–
COc1ccc(/C=C2\SC(=S)N(CCCC(=O)NC3CCCC3)C2=O)cc1OC	inactive	–
COc1ccc(S(=O)(=O)N2CCCC2CNC(=O)C(=O)NC2CC2)cc1 (centres undefined)	inactive	–
CCCOc1ccccc1C1CC(=O)Nc2cc3c(cc21)OCO3 (centres undefined)	2.24 µM (active) and 3.55 µM (active)	–
Cc1ccccc1NC(=O)Cc1nc(COC(=O)c2cccnc2Cl)cs1	inactive	–
COc1ccccc1CNC(=O)COC(=O)c1cccs1	inactive	–
O=C(NCCc1ccccc1)c1cccc(NC(=O)c2ccccc2)c1	inactive	–
O=C(CN1C(=O)NC2(CCCCCC2)C1=O)NCc1ccc(F)cc1	inactive	–
CCC1(C)Cc2c(sc3nc(SC)nc(N)c23)CO1 (centres undefined)	inactive	–
CC(C)(C)c1ccc(SCCc2ccncc2)cc1	8.91 µM (active)	–
O=C(N/N=C/c1c[nH]c2ccccc12)c1ccccc1O	inactive	–
COc1cc(C)ccc1OCC(=O)OCC(=O)c1ccc[nH]1	inactive	–
CCn1c(COc2ccc(OC)cc2)nnc1SCC(=O)Nc1cc(OC)ccc1OC	1.26 µM (active)	–
Cc1ccc(S(=O)(=O)CC(=O)Nc2sc(C)c(C)c2C(N)=O)cc1	inactive	–
COc1ccc(Cl)cc1NS(=O)(=O)c1cccc(C(=O)NC2CCC(O)CC2)c1 (centres undefined)	inactive	–
O=C(c1cccc(S(=O)(=O)N2CCCCCC2)c1)N1CCN(Cc2ccccc2)CC1	inactive	–
O=C(c1ccc(Cl)c(S(=O)(=O)N2CCCCC2)c1)N1CCCCCC1	inactive	–
CCC(=O)c1ccc(OCC(=O)N(CC)CC2COc3ccccc3O2)cc1 (centres undefined)	inactive	–
COc1cc(C(=S)NCc2ccccc2)cc(Br)c1O	inactive	–

Structure (SMILES)	Potency	activity change, negative = inhibition
Cc1cc2nc(C(F)(F)F)cc(-c3cccs3)n2n1	inactive	–
COc1cccc(CSc2nc3nc(C)cc(C)n3n2)c1	inactive	–
CCN1CCN(C(=O)CSc2ccc(C)cc2)CC1	inactive	–
O=C(Nc1nc(-c2ccc3c(c2)OCO3)cs1)c1ccncc1	12.6 µM (active)	–
C/C(=N\Nc1ccccc1)c1cccs1	inactive	–
COc1ccc2nc(Nc3nc4ccc(NC(C)=O)cc4s3)sc2c1	12.6 µM (active)	–
COC(C/C=C/C(=O)[C@@H](C)OCc1ccccc1)OC	inactive	–
C#CCOCCOCCOCCNc1nc(N2CCN(C(=O)[C@H](CCC(=O)O)n3cc(CN)nn3)CC2)nc(N2CCN(C(=O)[C@H](CCC(=O)O)n3cc(CN)nn3)CC2)n1	inactive	–
CCN(CC)S(=O)(=O)c1ccc(N2CCOCC2)c(NC(=O)c2ccc(=O)n(C)n2)c1	inactive	–
O=C(Nc1ccc2nc3n(c(=O)c2c1)CCCC3)c1ccc(Cl)nc1	inactive	–
Cc1ccc(NS(=O)(=O)c2ccc(-c3coc(C)n3)cc2)c(C)c1	11.2 µM (active)	–
Cn1c(N)c(C(=O)COC(=O)c2cccc(S(=O)(=O)N3CCOCC3)c2)c(=O)n(C)c1=O	inactive	–
c1c2c(cc3sc(N4CCCCC4)nc13)OCCO2	inactive	–
O=[N+]([O-])c1ccc(N2CCN(S(=O)(=O)c3ccc4ccccc4c3)CC2)cc1NCc1ccco1	inactive	–
CN(C)C(CNC(=O)Cc1ccc([N+](=O)[O-])cc1)c1ccccc1 (centres undefined)	inactive	–
CCc1cccc(NC(=O)C2CCCN(S(=O)(=O)c3ccc4[nH]c(=O)ccc4c3)C2)c1 (centres undefined)	inactive	–
CCC(C)c1ccc(NC(=O)COC(=O)C2CCCC2)cc1 (centres undefined)	inactive	–
OCC1(Cc2ccccc2)CCN(Cc2cc3ccccc3o2)CC1	inactive	–
COc1ccc(CCN2C(=O)C(C)=C(C)C2=O)cc1OC	inactive	–
COc1ccc(NS(=O)(=O)c2ccc(Oc3c(C#N)cccc3C#N)cc2)cc1	17.8 µM (active)	–
COc1ccc(NS(=O)(=O)c2ccc(NC(=O)c3ccc(N(C)S(C)(=O)=O)cc3)cc2)cc1	5.62 µM (active)	–
COc1ccc(CCNC2=C(Cl)C(=O)N(Cc3ccccc3)C2=O)cc1OC	12.6 µM (active)	–
CN(C)S(=O)(=O)c1cccc(NC(=O)COC(=O)/C=C/c2cccs2)c1	inactive	–
CSc1nccc(NC(=O)c2ccc(C(C)(C)C)cc2)n1	1.78 µM (active)	–
O=c1ccc2c(-c3ccccc3S(=O)(=O)O)c3ccc(O)c(O)c3oc-2c1O	inactive	–

Structure (SMILES)	Potency	activity change, negative = inhibition
CC(CCN1CCN=C1N(C)C)c1ccccc1 (centres undefined)	inactive	–
O=C(CSc1nc2ccccc2c(=O)n1-c1ccccc1F)N1CCOCC1	inactive	–
Cc1ccsc1C(=O)OCC(=O)NCCc1ccccc1	inactive	–
Cn1nccc1NC(=O)Nc1ccc(OC(F)(F)F)cc1	inactive	–
COc1ccc(NC(=O)c2cnc(NS(=O)(=O)c3ccccc3)nc2)cc1	inactive	–
C[C@H](CO)N1C[C@H](C)[C@@H](CN(C)S(=O)(=O)c2ccc(F)cc2)Oc2ccc(NC(=O)CCC(F)(F)F)cc2C1=O	inactive	–
Cc1cc(Oc2ccc(Cl)cc2)nc(SCC(=O)c2ccccc2)n1	inactive	–
COc1ccc(S(=O)(=O)N2CCN(CC(=O)N3c4ccccc4CC3C)CC2)cc1OC (centres undefined)	inactive	–
N#CC1(NC(=O)COC(=O)CSc2ccc(F)cc2)CCCCC1	inactive	–
O=S(=O)([N-]c1nc2ccccc2nc1-[n+]1ccc(Cc2ccccc2)cc1)c1ccc(Br)s1	3.55 µM (active)	–
Cc1cc(C)c(CN2CCN(C(=O)Cn3ccc(NC(=O)OCc4ccccc4)nc3=O)CC2)c(C)c1	4.47 µM (active)	–
Cc1ccc(SCC(=O)c2cc(C)c(OC(=S)N(C)C)c(C)c2)cc1	11.2 µM (active)	–
CCOc1ccc(C(=O)Nc2ccc(S(=O)(=O)Nc3cc(C)on3)cc2)cc1	1.12 µM (active)	–
COCCN(Cc1cc2cc3c(cc2nc1Cl)OCO3)C(=O)c1cccc(C)c1	12.6 µM (active)	–
Cc1ccc(S(=O)(=O)N2CCCCC2)cc1C(=O)N1CCN(CCO)CC1	inactive	–
CNC(=O)c1ccsc1NC(=O)c1ccc(S(=O)(=O)N2CCOCC2)cc1	inactive	–
CCCn1c(=O)c(-c2ccccc2)c(O)c2ccccc21	inactive	–
CC1(C)NC(=O)N(CC(=O)N2CCN(S(=O)(=O)c3ccccc3F)CC2)C1=O	inactive	–
COc1ccc(CNC(=O)C2CCN(S(=O)(=O)N3CCOCC3)CC2)cc1	inactive	–
CCOC(=O)CCCNC(=O)CN1C(=O)NC(CCc2ccccc2)C1=O (centres undefined)	inactive	–
Cc1nc(Nc2ccccc2C)c2cnn(C)c2n1	inactive	–
CCC(C)(C)n1nnnc1C(c1cccs1)N1CCN(Cc2ccccc2)CC1 (centres undefined)	inactive	–
OCCCNc1nc(-c2ccccc2)c2cc(Cl)ccc2n1	inactive	–
COc1cccc(NC(=O)CN(C)C(=O)CSC(=S)N2CCCC2)c1	–	7.26% [at 8.37 µM]
CCc1ccc2oc(-c3ccc(N)cc3)nc2c1	12.6 µM (active)	–

Structure (SMILES)	Potency	activity change, negative = inhibition
Cc1ccc(C(=O)CSc2ccccc2C(=O)O)cc1	inactive	–
Cc1ccc(OCC(=O)Oc2ccccc2[N+](=O)[O-])cc1	inactive	–
C=CCn1c(CSc2nc3ccccc3s2)nnc1SCC(=O)NCc1ccco1	inactive	–
Cc1ccc(C)c(NC(=O)COC(=O)c2nn(C)c(=O)c3ccccc23)c1	inactive	–
O=C(CN1CCN(c2ccccc2O)CC1)NC(=O)NCc1ccccc1	inactive	–
Cc1noc(C)c1NC(=O)Nc1ccc2c(c1)C(=O)N([C@H](C)CO)C[C@H](C)[C@@H](CN(C)C(=O)Nc1ccccc1)O2	inactive	–
C#CCOCCOCCOCCNc1nc(N2CCOCC2)nc(N2CCN(C(=O)[C@H](Cc3ccc(O)cc3)n3cc(CCO)nn3)CC2)n1	inactive	–
CCOC(=O)C1CCCN(C(=O)/C=C/c2ccc(OC)cc2)C1 (centres undefined)	inactive	–
O=C1CSc2ccc(C(=O)NCc3ccccn3)cc2N1	inactive	–
CC1CCCCC1NC(=O)Cn1cnc2c1c(=O)n(C)c(=O)n2C (centres undefined)	inactive	–
Cc1c(C(=O)Nc2ccccc2)sc2nc3n(c(=O)c12)CCCCC3	inactive	–
COc1ccc(S(=O)(=O)N2CCN(CC(=O)NCC3(N4CCOCC4)CCCCC3)CC2)cc1	inactive	–
Oc1ccc(Br)cc1C=Nc1ccc2[nH]ncc2c1	inactive	–
O=C1/C(=C\c2cccnc2)CN(Cc2ccccc2)C/C1=C\c1cccnc1	6.31 µM (active)	–
CC[n+]1cc(C)ccc1/C=C/c1ccc(N(C)C)cc1	5.62 µM (active)	–
O=C(Nc1nc(-c2ccncc2)cs1)C1COc2ccccc2O1 (centres undefined)	inactive	–
CN(c1ccccc1)S(=O)(=O)c1cccc(C(=O)NNC(=O)c2ccncc2)c1	–	-10.3% [at 8.37 µM]
CCOc1ccc(NC(=O)CN(C)C(=O)CSc2ccccc2)cc1OCC	inactive	–
COc1ccc(C(=O)NCC(=O)N/N=C/c2cccnc2)cc1	inactive	–
COc1ccc(CS(=O)/C(Cl)=C(/Cl)C(=O)Nc2ccc(OC)nc2)cc1 (centres undefined)	4.47 µM (active)	–
O=C1c2ccccc2S(=O)(=O)c2cc(N3CCN(c4ccccn4)CC3)ccc21	inactive	–
Clc1ccc(Nc2ccc3ccccc3n2)cc1	inactive	–
Cc1ccc(-n2ncc3c2ncn2nc(-c4ccco4)nc32)c(C)c1	inactive	–
O=C(COC(=O)/C=C/c1ccc(OC(F)F)cc1)NC1CCCCC1	inactive	–
